Results on 40 compounds are retold here after PubChem BioAssay (NCATS).

The source made the active and inactive calls. Calls come from the whole dose curve.

This experiment in a line: Cell Proliferation Assay Versus the ED40515 IL2 Dependent ATL cell lines (AID 1053195). To be noted: ED40515 IL2-dependent ATL cells. The text has this: Adult T-cell leukemia (ATL) develops in individuals infected with human T-cell lymphotropic virus-1 (HTLV-1). Clinically, ATL is subclassified into four subtypes: smoldering, chronic, lymphomatous, and acute. Two autocrine loops (IL-2/IL-2Ralpha and IL-15/IL-15Ralpha) and one paracrine stimulation loop that involves IL-9 expression by ATL cells and IL-9Ralpha expression on monocytes are required to maintain viability and proliferation in the smoldering and chronic forms of the disease. These assays examined the differential response profiles for the MIPE library of approved and investigational drugs versus an IL2 dependent and independent matched ATL cell line, with the current submission examining the differential response profiles for drugs on an IL2 dependent matched ATL cell line.
Plate log growing ED40515 +IL2 cells: 1000cells/ well in 5uL phenol red free RPMI +5% FBS +1x p/s, Glutamine using 1536 well white griener tissue culture plates and multidrop cassette acoustic dispensing Columns 1 and 3 DMSO Columns 2 and 4, 9.2 uM Bortezomib Incubate 48 hours for celltiter glo 37C with 5%CO2 and 95% humidity with low evaporation lids Dispense 3 uL per well of cell titer glo with multidrop Incubate for 15 minutes at RT Read on VL/2 using Luminesence Wheel (Filter A)
As to `O=C(O)[C@@H](c1ccc(OCc2ccc3ccccc3n2)cc1)C1CCCC1`, the Potency is 26.4 µM (active).
Under `COc1ccc(C2=N[C@H](c3ccc(Cl)cc3)[C@H](c3ccc(Cl)cc3)N2C(=O)N2CCNC(=O)C2)c(OC(C)C)c1` stands 20.9 µM (active); under `CC(C)(N)C(=O)N[C@H](COCc1ccccc1)C(=O)N1CCC2(CC1)CN(S(C)(=O)=O)c1ccccc12`, 11.8 µM (active); under `COc1cc(F)c(F)c(Nc2ccc(I)cc2F)c1NS(=O)(=O)C1(C[C@H](O)CO)CC1`, 37.2 µM (active).
Under `CN(C(=O)c1ccc(F)cc1C(F)(F)F)C1CCN(c2nnc(-c3ccnn3C)c3ccccc23)CC1` stands 2.96 µM (active); under `CNC(=O)c1ccc(N2C(=S)N(c3ccc(C#N)c(C(F)(F)F)c3)C(=O)C2(C)C)cc1F`, 16.6 µM (active).
Under `Cc1c(C)c2c(c(C)c1O)CCC(C)(COc1ccc(CC3SC(=O)NC3=O)cc1)O2` (stereo not given) stands 16.6 µM (active); under `CCOC(=O)C1=C[C@@]2(CC)CCCN3CCc4c(n1c1ccccc41)[C@H]32`, 9.5 µM (active); under `C[C@@H]1C[C@H]2[C@@H]3CCC4=CC(=O)C=C[C@]4(C)C3(F)[C@@H](O)C[C@]2(C)[C@@]1(O)C(=O)CO` (stereo not given in full), 2.64 µM (active).
In the case of `O=C(C=Cc1ccc(/C=C/C(=O)Nc2ccc(C3=NCCN3)cc2)cc1)Nc1ccc(C2=NCCN2)cc1`, the Potency was 2.09 µM (active).
Take `Cc1ccc2c(c1)C(=O)[C@@]1(O)CCN(c3ccccc3)C1=N2`: the Potency is 13.2 µM (active).
Under `CCOc1cc(N2CCC(O)CC2)ccc1Nc1ncc2c(n1)N(C)c1ccccc1C(=O)N2C` stands 11.8 µM (active); under `O=C(O)c1ccc(-c2c[nH]c3ccc(-c4ccccc4)cc23)cc1C1CCCC1`, 5.26 µM (active).
In the case of `Clc1ccc(Nc2nnc(Cc3ccncc3)c3ccccc23)cc1`, the Potency was 37.2 µM (active).
As for `CCC(C)(C)C(=O)O[C@H]1C[C@@H](C)C=C2C=C[C@H](C)[C@H](CC[C@@H]3C[C@@H](O)CC(=O)O3)[C@H]21`, the Potency was 3.17 µM (active).
In the case of `CCC(=O)N[C@H]1CC[C@H](C(=O)N(C)c2ccc(-c3nc4ccccc4o3)cc2)C1`, the Potency was 3.32 µM (active).
Consider `CC1(C)CNc2cc(NC(=O)c3cccnc3NCc3ccncc3)ccc21`, for which the Potency is 23.5 µM (active).
In the case of `COc1cccc2cc(-c3nc(C4CCC(C(=O)O)CC4)n4ncnc(N)c34)[nH]c12` (stereo not given), the Potency was 4.18 µM (active).
Under `OCCn1cc(-c2cnc3nnn(Cc4ccc5ncccc5c4)c3n2)cn1` stands 18.7 µM (active); under `Cc1cc(SCc2sc(-c3ccc(C(F)(F)F)cc3)nc2C)ccc1OCC(=O)O`, 26.4 µM (active); under `O=C(c1cc(Cc2n[nH]c(=O)c3ccccc23)ccc1F)N1CCN(C(=O)C2CC2)CC1`, 16.6 µM (active).
Under `O=C(O)CCc1ccc(NCc2cccc(Oc3ccccc3)c2)cc1` stands 0.0833 µM (active); under `CNC(=O)c1ccc(C)c(-n2c(C)cc(OCc3ccc(F)cc3F)c(Br)c2=O)c1`, 5.9 µM (active).
In the case of `CNCc1ccc(-c2[nH]c3cc(F)cc4c3c2CCNC4=O)cc1`, the Potency was 20.9 µM (active).
As for `CCc1ccc(CCOc2ccc(CC3SC(=O)NC3=O)cc2)nc1` (stereo not given), the figure is 16.6 µM (active).
Under `CC(C)(Sc1ccc(CCN(CCCCC2CCCCC2)C(=O)NC2CCCCC2)cc1)C(=O)O` stands 18.7 µM (active); under `O=C(Nc1ccc(F)c(C(F)(F)F)c1)Nc1nnc(-c2ccncc2)s1`, 0.935 µM (active); under `CN(C)c1ccc(C2Nc3ccc4ccccc4c3C3=C2C(=O)CC(C)(C)C3)cc1Br` (stereo not given), 14.8 µM (active).
For the compound `Cc1c(CN2CCN(C(=O)C(C)C)CC2)sc2c(N3CCOCC3)nc(-c3cnc(N)nc3)nc12`, the Potency was 1.66 µM (active).
Turning to `Cc1cccc(-c2nn(C(=S)Nc3ccccc3)cc2-c2ccnc3ccccc23)n1`, the Potency is 2.35 µM (active).
Under `CC(C)c1onc(-c2c(Cl)cccc2Cl)c1COc1ccc(/C=C/c2cccc(C(=O)O)c2)c(Cl)c1` stands 20.9 µM (active); under `COc1nc(-c2ccc3c(c2)OCO3)n(-c2ccc(NC(=O)CSc3ccccc3)cc2)n1`, 20.9 µM (active); under `C[C@@H]1CN(Cc2ccc(F)cc2)[C@@H](C)CN1C(=O)c1cc2c(C(=O)C(=O)N(C)C)cn(C)c2cc1Cl`, 16.6 µM (active).
For `COc1cc2nccc(Oc3ccc(NC(=O)NC4CC4)c(Cl)c3)c2cc1C(N)=O`, the Potency was 20.9 µM (active).
As for `CN[C@@H](C)C(=O)N[C@H]1CCCC[C@H]2CC[C@@H](C(=O)N[C@@H](c3ccccc3)c3cn(CCCCc4ccc(CCCCn5cc([C@@H](NC(=O)[C@@H]6CC[C@@H]7CCCC[C@H](NC(=O)[C@H](C)NC)C(=O)N76)c6ccccc6)nn5)cc4)nn3)N2C1=O`, the figure is 23.5 µM (active); as for `CC(C)OC(=O)C1=CN(C(=O)c2ccc(F)c(F)c2)CC(C)(C)c2c1[nH]c1ccccc21`, 4.18 µM (active); as for `Fc1ccc(Cl)cc1-c1nc(Nc2ccncc2)c2nccnc2n1`, 13.2 µM (active).
Under `CS(=O)(=O)c1cccc(CNc2nc(Nc3ccc4c(c3)CCC(=O)N4)ncc2C(F)(F)F)c1` stands 3.32 µM (active); under `COc1ccccc1[C@H](c1cccc2ccccc12)[C@@](C)(C#N)C(=O)N1CCC(c2cccc(C(F)(F)F)c2)CC1`, 2.64 µM (active).
As to `Cn1cnc2c(F)c(Nc3ccc(Br)cc3Cl)c(C(=O)NOCCO)cc21`, the Potency was 16.6 µM (active).
